Measurements published in PubChem BioAssay (NCATS).
Inconclusive results are not listed. The source made the active and inactive calls. Calls come from the whole dose curve; as a rule, active = well fitted inhibition curve with a large enough effect; inconclusive = small, poorly fitted or top-dose-only effect; inactive = flat fitted curve, though single readings scatter.

Columns and labels:
[1] = system: CP262; assay: qHTS profiling for inhibitors of Plasmodium falciparum proliferation (AID 504749);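 note: 0% = DMSO vehicle and full inhibition = artemisinin control; nearly all actives have a fitted effect of over 60% in size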; conditions: P. falciparum in erythrocytes, SYBR Green DNA, 72 h; series mostly up to 28.7 µM
Outline: (§1)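 In a 72 h erythrocytic culture (37 C, humidified, 5% CO2) at 2.5% hematocrit and 0.3% starting parasitemia, compounds were tested; SYBR Green I in detergent lysis buffer stained parasite DNA overnight.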

[2] = system: CP265; assay: as above; conditions: P. falciparum in erythrocytes, SYBR Green DNA, 72 h; series mostly up to 28.7 µM
Outline: as §1

[3] = system: CP266; assay: as above; conditions: P. falciparum in erythrocytes, SYBR Green DNA, 72 h; series mostly up to 28.7 µM
Outline: as §1

[4] = system: CP268; assay: as above; conditions: P. falciparum in erythrocytes, SYBR Green DNA, 72 h; series mostly up to 28.7 µM
Outline: as §1

[5] = system: CP269; assay: as above; conditions: P. falciparum in erythrocytes, SYBR Green DNA, 72 h; series mostly up to 28.7 µM
Outline: as §1

[6] = system: CP286; assay: as above; conditions: P. falciparum in erythrocytes, SYBR Green DNA, 72 h; series mostly up to 28.7 µM
Outline: as §1

[7] = system: CP291; assay: as above; conditions: P. falciparum in erythrocytes, SYBR Green DNA, 72 h; series mostly up to 28.7 µM
Outline: as §1

[8] = system: CP297; assay: as above; conditions: P. falciparum in erythrocytes, SYBR Green DNA, 72 h; series mostly up to 28.7 µM
Outline: as §1

[9] = system: CP305; assay: as above; conditions: P. falciparum in erythrocytes, SYBR Green DNA, 72 h; series mostly up to 28.7 µM
Outline: as §1

[10] = system: CP315; assay: as above; conditions: P. falciparum in erythrocytes, SYBR Green DNA, 72 h; series mostly up to 28.7 µM
Outline: as §1

[11] = system: CP325; assay: as above; conditions: P. falciparum in erythrocytes, SYBR Green DNA, 72 h; series mostly up to 28.7 µM
Outline: as §1

[12] = system: CP329; assay: as above; conditions: P. falciparum in erythrocytes, SYBR Green DNA, 72 h; series mostly up to 28.7 µM
Outline: as §1

[13] = system: CP335; assay: as above; conditions: P. falciparum in erythrocytes, SYBR Green DNA, 72 h; series mostly up to 28.7 µM
Outline: as §1

[14] = system: DFO2036; assay: as above; conditions: P. falciparum in erythrocytes, SYBR Green DNA, 72 h; series mostly up to 28.7 µM
Outline: as §1

[15] = system: DIV14; assay: as above; conditions: P. falciparum in erythrocytes, SYBR Green DNA, 72 h; series mostly up to 28.7 µM
Outline: as §1

[16] = system: DIV17; assay: as above; conditions: P. falciparum in erythrocytes, SYBR Green DNA, 72 h; series mostly up to 28.7 µM
Outline: as §1

[17] = system: DIV30; assay: as above; conditions: P. falciparum in erythrocytes, SYBR Green DNA, 72 h; series mostly up to 28.7 µM
Outline: as §1

[18] = system: Dd2; assay: as above; conditions: P. falciparum in erythrocytes, SYBR Green DNA, 72 h; series mostly up to 28.7 µM
Outline: as §1

[19] = system: ECU; assay: as above; conditions: P. falciparum in erythrocytes, SYBR Green DNA, 72 h; series mostly up to 28.7 µM
Outline: as §1

[20] = system: FAB9; assay: as above; conditions: P. falciparum in erythrocytes, SYBR Green DNA, 72 h; series mostly up to 28.7 µM
Outline: as §1

[21] = system: GB4; assay: as above; conditions: P. falciparum in erythrocytes, SYBR Green DNA, 72 h; series mostly up to 28.7 µM
Outline: as §1

[22] = system: HB3; assay: as above; conditions: P. falciparum in erythrocytes, SYBR Green DNA, 72 h; series mostly up to 28.7 µM
Outline: as §1

[23] = system: ICS; assay: as above; conditions: P. falciparum in erythrocytes, SYBR Green DNA, 72 h; series mostly up to 28.7 µM
Outline: as §1

[24] = system: JCK; assay: as above; conditions: P. falciparum in erythrocytes, SYBR Green DNA, 72 h; series mostly up to 28.7 µM
Outline: as §1

[25] = system: N140; assay: as above; conditions: P. falciparum in erythrocytes, SYBR Green DNA, 72 h; series mostly up to 28.7 µM
Outline: as §1

[26] = system: P93_24; assay: as above; conditions: P. falciparum in erythrocytes, SYBR Green DNA, 72 h; series mostly up to 28.7 µM
Outline: as §1

[27] = system: P94_40; assay: as above; conditions: P. falciparum in erythrocytes, SYBR Green DNA, 72 h; series mostly up to 28.7 µM
Outline: as §1

[28] = system: PAD; assay: as above; conditions: P. falciparum in erythrocytes, SYBR Green DNA, 72 h; series mostly up to 28.7 µM
Outline: as §1

[29] = system: PC15; assay: as above; conditions: P. falciparum in erythrocytes, SYBR Green DNA, 72 h; series mostly up to 28.7 µM
Outline: as §1

[30] = system: PC26; assay: as above; conditions: P. falciparum in erythrocytes, SYBR Green DNA, 72 h; series mostly up to 28.7 µM
Outline: as §1

[31] = system: PC49; assay: as above; conditions: P. falciparum in erythrocytes, SYBR Green DNA, 72 h; series mostly up to 28.7 µM
Outline: as §1

[32] = system: SC27B; assay: as above; conditions: P. falciparum in erythrocytes, SYBR Green DNA, 72 h; series mostly up to 28.7 µM
Outline: as §1

[33] = system: TAB109; assay: as above; conditions: P. falciparum in erythrocytes, SYBR Green DNA, 72 h; series mostly up to 28.7 µM
Outline: as §1

[34] = system: TAB113; assay: as above; conditions: P. falciparum in erythrocytes, SYBR Green DNA, 72 h; series mostly up to 28.7 µM
Outline: as §1

[35] = system: TAB165; assay: as above; conditions: P. falciparum in erythrocytes, SYBR Green DNA, 72 h; series mostly up to 28.7 µM
Outline: as §1

[36] = system: W2; assay: as above; conditions: P. falciparum in erythrocytes, SYBR Green DNA, 72 h; series mostly up to 28.7 µM
Outline: as §1

[37] = system: KB-3-1; assay: Cytotoxic Profiling of Annotated Libraries Using Quantitative High-Throughput Screening (AID 1296008); conditions: Five cell lines viability, CellTiter-Glo ATP luminescence, 48-72 h; max response: stronger effect = lower value; note: % is set by controls: 0 for no effect and ±100 for the full control effect; nearly all actives have a fitted effect of over 60% in size
Outline: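 Cytotoxicity was measured as CellTiter-Glo ATP luminescence, read after 10 min at room temperature. Compound treatment of the cells lasted 48 or 72 hr at 37 degrees Celsius in a qHTS format.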

[38] = Drug repurposing screens with cells derived from glioblastoma tumor samples (AID 1345199); conditions: GBM patient neurospheres viability, ATP luminescence, 48 h; Potency: tumour line A; series mostly up to 45.9 µM; note: % is set by controls: 0 for no effect and ±100 for the full control effect; nearly all actives have a fitted effect of over 40% in size
Outline: (§2)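 Primary testing used CD133+ neurospheres from four GBM patients, seven concentrations, 48 h exposure and ATP-based viability; confirmation added three slower-growing patient lines.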

[39] = system: astro; assay: as above; conditions: viability, ATP luminescence, 48 h; series mostly up to 45.9 µM
Outline: as §2

C[N+](C)(C)CC(=O)[O-]
inactive: Potency [1] | Potency [2] | Potency [3] | Potency [4] | Potency [5] | Potency [6] | Potency [7] | Potency [8] | Potency [9] | Potency [10] | Potency [11] | Potency [12] | Potency [13] | Potency [14] | Potency [15] | Potency [16] | Potency [17] | Potency [18] | Potency [19] | Potency [20] | Potency [21] | Potency [22] | Potency [23] | Potency [24] | Potency [25] | Potency [26] | Potency [27] | Potency [28] | Potency [29] | Potency [30] | Potency [31] | Potency [32] | Potency [33] | Potency [34] | Potency [35] | Potency [36] | max response [37] 9.58% | Potency [38] | Potency [39]
